Compound activity: PubChem, several laboratories
Hits are enriched below; roughly 3.1% of the tested compounds scored in any of these assays.
UHRF1 binding – human UHRF1 methylated DNA binding inhibitors; Q96T88; UHRF1 binding to methylated oligo, TR-FRET; inhibition, % at 4.4 µM; 370,000 compounds, 0.75% hits; in the data active = inhibition above about 21%;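 note: UHRF1 SRA domain binding a hemimethylated CpG hairpin DNA probe; 0% = median of test compound wells and 100% = reference inhibitor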
Target sequence (Q96T88 whole entry, looked up, the tested form may be a part): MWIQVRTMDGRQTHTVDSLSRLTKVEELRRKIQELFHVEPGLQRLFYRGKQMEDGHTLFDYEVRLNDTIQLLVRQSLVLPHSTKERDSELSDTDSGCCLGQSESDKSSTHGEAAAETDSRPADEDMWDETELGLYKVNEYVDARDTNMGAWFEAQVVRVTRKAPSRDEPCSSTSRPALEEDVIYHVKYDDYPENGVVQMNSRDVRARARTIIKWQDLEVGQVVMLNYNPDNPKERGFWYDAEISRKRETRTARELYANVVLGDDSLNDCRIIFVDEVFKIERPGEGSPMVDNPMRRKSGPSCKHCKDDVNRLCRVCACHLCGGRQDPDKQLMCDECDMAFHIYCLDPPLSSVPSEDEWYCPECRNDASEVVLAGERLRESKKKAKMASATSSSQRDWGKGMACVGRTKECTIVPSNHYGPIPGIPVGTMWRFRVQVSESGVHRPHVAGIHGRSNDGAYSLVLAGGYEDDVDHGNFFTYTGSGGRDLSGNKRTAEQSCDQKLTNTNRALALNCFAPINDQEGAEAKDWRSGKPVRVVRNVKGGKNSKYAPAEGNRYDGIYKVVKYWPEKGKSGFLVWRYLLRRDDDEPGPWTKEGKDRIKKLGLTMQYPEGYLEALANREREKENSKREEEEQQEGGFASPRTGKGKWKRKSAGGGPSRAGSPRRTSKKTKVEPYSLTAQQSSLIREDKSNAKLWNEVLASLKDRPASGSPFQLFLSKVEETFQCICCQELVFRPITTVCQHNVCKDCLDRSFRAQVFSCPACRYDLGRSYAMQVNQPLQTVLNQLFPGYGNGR
LEDGF integ inh – blocks HIV-1 LEDGF/p75-dependent DNA integration; TR-FRET IN-LEDGF/p75 DNA integration, Eu/Cy5; 370,000 compounds, 0.64% hits; AID 743269; inhibition, % at 3.7 µM;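 active = inhibition above the screen-wide mean plus 3 SD, cut at about 13% in these data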;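 note: signal is the Cy5 over europium emission ratio at 671 and 618 nm; 0% = plate median of compound wells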
Neddylation inh – cullin neddylation inhibition. P61081+Q13564. TR-FRET cullin neddylation, biochemical. calls only at 25 µM. 360,000 compounds, 0.58% hits; in the data active = inhibition above about 36%
proKLK7 act – proKLK7 (human) activation, primary screen; activation, % at 7 µM; purified proKLK7, EDANS-DABCYL substrate fluorescence; 100% is mature enzyme control, 0% vehicle; 370,000 compounds, 0.9% hits; P49862;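 active = activation above the mean of all tested compounds plus 3 SD, computed per campaign excluding outliers beyond control limits, cut at about 13% in these data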
Rin1 Abl inh – inhibitors of human Rin1-Abl protein interaction; P00519+Q13671; TR-FRET Rin1/Abl binding, biochemical; inhibition, % at 7.35 µM; 360,000 compounds, 0.4% hits; in the data active = inhibition above about 5%, passing the limit was not always enough
MBD2 DNA inh – inhibitors of human MBD2 binding to methylated oligonucleotide; TR-FRET; inhibition, % at 4.4 µM; 370,000 compounds, 0.31% hits; in the data active = inhibition above about 13%
IN multimer up – HIV-1 integrase multimerization activation, counter-screen | shares compounds with LEDGF integ inh | TR-FRET HIV-1 integrase multimerization, biochemical | activation, % at 7.7 µM | 2,000 compounds, 17% hits; in the data active = activation above about 8.9%
TRFRET interf – optically interferes with TR-FRET readout in LEDGF counter-screen | shares compounds with LEDGF integ inh | TR-FRET optical interference counterscreen, HIV-1 IN multimerization | AID 1053135 | inhibition, % at 7.7 µM | 2,000 tested, under 10 active;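 active = inhibition above the mean over all tested compounds plus 3 SD, which no compound reached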;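 note: 0% = integrase with antibodies and DMSO and 100% = antibodies without integrase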
LEDGF integ conf – confirmation of HIV-1 LEDGF/p75-dependent integration inhibitors | inhibition, % at 3.7 µM | TR-FRET LEDGF/p75-dependent HIV-1 integration, biochemical | 2,000 compounds, 36% hits | shares compounds with LEDGF integ inh; in the data active = inhibition above about 14%
Active calls of the source: *; i = inactive; x = not tested or not shown.

SMILES | UHRF1 binding | LEDGF integ inh | Neddylation inh | proKLK7 act | Rin1 Abl inh | MBD2 DNA inh | IN multimer up | TRFRET interf | LEDGF integ conf
Cc1nnc(N/N=C/c2ccccc2C(F)(F)F)n1N | 2 | 45* | i | 0 | 0 | -4 | 0 | 1 | 3
O=C(NCC1CC1)c1cccc2c1C(=O)c1ccc(N3CCCC3)cc1S2(=O)=O | -12 | 27* | i | 0 | -6 | -18 | 0 | -2 | -8
O=C(CNC(=O)c1cccc(-n2cccc2)c1)Nc1ccccc1Br | 10 | -2 | i | 0 | -5 | 7 | x | x | x
O=C(CSc1nnc(CNC(=O)c2cccc(C(F)(F)F)c2)o1)NC1CCCC1 | 1 | 45* | i | 0 | 1 | -7 | 0 | 1 | -1
Cc1ccc(C)c(N=Cc2cc3c(cc2[N+](=O)[O-])OCO3)c1 | 38* | 40* | i | 1 | 3 | 9 | 0 | -2 | 4
O=C(O)Cc1ccc(S(=O)(=O)Nc2ccccc2C(=O)O)cc1 | 8 | -1 | i | 0 | -2 | 0 | x | x | x
CCOc1ccccc1N(CC(=O)O)S(=O)(=O)c1ccccc1 | 4 | 0 | i | 0 | 1 | 3 | x | x | x
Cc1ccc(N=C2NC(=O)CS2)cc1 | -2 | -3 | i | 0 | 1 | -2 | x | x | x
Cc1cccc(NC2=C(NCCO)C(=O)c3ccccc3C2=O)c1 | -1 | 20* | i | 1 | -7 | -15 | 4 | -13 | 0
O=C1SC(SCc2ccccc2)=N/C1=C\c1ccco1 | 29* | 26* | i | 0 | -2 | 9 | 0 | 0 | 1
CCCCn1c(=O)[nH]c2nc3cc(N)ccc3nc2c1=O | -109 | 17* | i | 3 | -39 | -40 | 4 | -20 | 9
CCN1C[C@@H]2[C@@H]3C(=O)N(C)C(=O)[C@@H]3[C@](CC)(C(=O)OC)N2C1=NCc1ccccc1 | 21* | 65* | i | 0 | -4 | 10 | -2 | 9 | 2
O=c1cc(-c2ccc(O)c(O)c2)oc2c1ccc1ccccc12 | -1 | 51* | i | 1 | 4 | 10 | 2 | -8 | 68*
COc1ccc(-c2cc(NC(=O)Cc3c(C)[nH]c4ccccc34)ccc2Nc2cccnc2)cc1F | -3 | -2 | x | -2 | x | -1 | x | x | x
COc1cc(/C=C(\C#N)c2nc3ccccc3[nH]2)cc(OC)c1O | -10 | 16* | i | 1 | -4 | -3 | 8 | -38 | 2
C/C(=N/NC(=O)c1cc2ccccc2cc1O)c1ccco1 | 0 | 1 | i | -2 | -3 | -5 | x | x | x
OC(c1ccccc1)(c1ccccc1)C1CCN(CCCOc2ccc(-c3ccc(F)cc3F)cc2)CC1 | 2 | -3 | x | 1 | x | 5 | x | x | x
COC(=O)c1ccc(CNC(=O)c2ccc(S(=O)(=O)N(C)c3ccccc3OC)cc2)cc1 | 3 | -5 | i | 1 | 1 | -2 | x | x | x
O=C(Cc1c[nH]c2ccccc12)N1CCN(S(=O)(=O)c2cccc(Cl)c2Cl)CC1 | 0 | -2 | i | 1 | -3 | -4 | x | x | x
Nc1c(Br)cc2c(c1Br)C(O)c1ccccc1-2 (configuration not stated) | -2 | 26* | i | 0 | -2 | 0 | 5 | -25 | 0
CC(=O)OCC(=O)Nc1ccccc1C | 3 | 4 | i | 0 | -1 | 0 | x | x | x
CC(=C/C(=O)O)/C=C/c1ccc(Cl)o1 | 32* | 13* | i | 0 | -2 | 8 | 5 | -27 | 54*
Cc1cnc(C=NNC(N)=S)c2cccc(N)c12 | 11 | 17* | i | 0 | -3 | -4 | 20* | -99 | 61*
